This is a sample that favours compounds with a hit; in the whole collection about 27% have one here.
Cav32 inh – inhibitors of human Cav3.2 T-type calcium channel; Cav3.2-expressing cells, Fluo-4 calcium fluorescence FDSS; active compounds read low; 100,000 tested, 4% active; B-score at 10 µM; O95180;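 active means single-dose well whose peak fluorescence ratio is a statistical outlier from its plate by either plate-standardised score or position-corrected B-score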
CYP2C19 inhib – blocks human cytochrome P450 2C19; CYP2C19 Supersomes, luciferin-H EGE luminescence, 30 min; inhibition, % at 5 µM; P33261; AID 778; 96,000 tested, 21% active;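 active means CYP2C19 inhibition above a set limit at 5 µM in the primary screen, cut at about 50% in these data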;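 further: plate controls were negative control wells for no effect and 2.5 mM tranylcypromine positive control for full effect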
Target sequence (P33261 whole entry, looked up): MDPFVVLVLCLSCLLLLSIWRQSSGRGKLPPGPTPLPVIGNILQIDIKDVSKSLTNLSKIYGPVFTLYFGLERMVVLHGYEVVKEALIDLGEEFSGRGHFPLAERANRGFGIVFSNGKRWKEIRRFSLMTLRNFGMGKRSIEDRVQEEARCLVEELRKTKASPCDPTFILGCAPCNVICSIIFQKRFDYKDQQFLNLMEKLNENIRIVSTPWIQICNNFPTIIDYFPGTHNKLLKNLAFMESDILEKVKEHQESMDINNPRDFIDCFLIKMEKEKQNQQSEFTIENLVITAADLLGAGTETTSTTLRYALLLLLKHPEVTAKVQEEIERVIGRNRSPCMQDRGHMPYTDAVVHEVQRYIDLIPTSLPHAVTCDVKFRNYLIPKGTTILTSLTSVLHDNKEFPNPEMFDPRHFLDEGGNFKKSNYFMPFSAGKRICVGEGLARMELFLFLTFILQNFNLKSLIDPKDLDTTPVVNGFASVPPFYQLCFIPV
CYP2C9 act – increases human cytochrome P450 2C9 activity. 96,000 tested, 1.4% active. AID 1024. activation factor at 5 µM. recombinant CYP2C9, luciferin-H conversion, luminescence; active compounds read high; factor 1 = untreated enzyme, 0 = blocked. P11712;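 active means activation factor of 2 or more for CYP2C9 at a 5 µM dose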;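 further: 0 = sulfaphenazole-blocked wells and 1 = vehicle-only wells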
CYP2C9 inh – inhibitors of human CYP2C9; P11712; CYP2C9 Supersomes, luciferin-H conversion, luminescence; inhibition, % at 5 µM; 96,000 tested, 20% active; AID 777;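 active means blocking of liver enzyme CYP2C9 beyond about 50% at 5 µM, limit read from the data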
CYP2C19 activ – increases human CYP2C19 enzyme activity; recombinant CYP2C19, luciferin-H EGE luminescence; active compounds read high; 0 = fully inhibited enzyme, 1 = untreated enzyme; activation factor at 5 µM; 96,000 tested, under 10 active;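 active means activation factor of at least 2 at 5 µM in the primary screen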;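 further: 0 = wells with 2.5 mM tranylcypromine and 1 = vehicle-only wells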
* = called active by the depositor.

CCOc1ccc(CCNC(=O)C2CCN(c3nnc(-n4cccc4)s3)CC2)cc1OCC was read as Cav32 inh 0.774, CYP2C19 inhib 43.2, CYP2C9 act 0.2, CYP2C9 inh 81.9* and CYP2C19 activ 0.6.
For O=c1c2ccccc2nnn1CSc1nnc(-c2cccnc2)n1-c1ccccc1F the results were Cav32 inh 2.05, CYP2C19 inhib 75.2*, CYP2C9 act 1, CYP2C9 inh 2.1 and CYP2C19 activ 0.2.
`CCn1cc(C(=O)NC2CCC(C)CC2)c(=O)c2cc(S(=O)(=O)N3CCCCC3)ccc21` (configuration not stated) gave Cav32 inh -7.18*, CYP2C19 inhib 6.0, CYP2C9 act 0.6, CYP2C9 inh 39.2 and CYP2C19 activ 0.9.
Screening COc1cccc(NC(=O)COC(=O)c2nc3nccc(C)n3n2)c1 returned Cav32 inh 1.76, CYP2C19 inhib 9.5, CYP2C9 act 1.1, CYP2C9 inh -14.2 and CYP2C19 activ 0.9.
COc1ccc(C2c3c(oc4ccccc4c3=O)C(=O)N2Cc2ccncc2)cc1OC (configuration not stated) was read as Cav32 inh 1.13.
For CCOc1ccccc1-n1c(SCC(=O)NC2CCCC2)nnc1-c1ccoc1C the results were Cav32 inh -0.15, CYP2C19 inhib 67.7*, CYP2C9 act 0.3, CYP2C9 inh 74.4* and CYP2C19 activ 0.3.
For O=c1cc(N2CCCCC2)c(-c2ccccc2)nn1Cc1cccc(Cl)c1 the results were Cav32 inh -0.122, CYP2C19 inhib 26.7, CYP2C9 act 0.8, CYP2C9 inh 19.8 and CYP2C19 activ 0.7.
For C=CCc1c(C)nn(CC(=O)O)c1-c1ccccc1 the results were Cav32 inh 0.0714, CYP2C19 inhib -4.8, CYP2C9 act 1, CYP2C9 inh 0.3 and CYP2C19 activ 1.
CC(C)(C)n1nc(-c2ccc(Cl)cc2)c2c(N)ncnc21 was read as Cav32 inh -0.276, CYP2C19 inhib 58.6*, CYP2C9 act 0.9, CYP2C9 inh 12.9 and CYP2C19 activ 0.4.
`Cn1c(=O)[nH]c(=O)c2c1nc(N1CCCC1)n2CCSc1nc2ccccc2[nH]1` gave Cav32 inh -0.0898, CYP2C19 inhib -6.0, CYP2C9 act 0.9, CYP2C9 inh 9.3 and CYP2C19 activ 1.1.
Cc1cc(N)n2nc(C)c(-c3ccccc3)c2n1 was read as Cav32 inh -0.176, CYP2C19 inhib -14.3, CYP2C9 act 1, CYP2C9 inh -1.8 and CYP2C19 activ 1.1.
Screening COc1ccc2nc(NC(=S)N(C)C)sc2c1 returned Cav32 inh -0.165, CYP2C19 inhib 99.0*, CYP2C9 act 0.1, CYP2C9 inh 93.9* and CYP2C19 activ 0.
Screening CCCCNC(=O)Oc1cccc(N2CCCC2=O)c1 returned Cav32 inh 0.379, CYP2C19 inhib 2.2, CYP2C9 act 1.2, CYP2C9 inh -15.3 and CYP2C19 activ 1.
Screening CCOc1cc(-c2nc3ccccn3c2NCC2CCCO2)ccc1O (configuration not stated) returned Cav32 inh -1.06, CYP2C19 inhib 36.6, CYP2C9 act 0.2, CYP2C9 inh 75.2* and CYP2C19 activ 0.6.
O=C(CSc1nc(-c2ccco2)cc(C(F)(F)F)n1)NCCCn1ccnc1 was read as Cav32 inh 1.64, CYP2C19 inhib 91.3*, CYP2C9 act 0, CYP2C9 inh 95.8* and CYP2C19 activ 0.1.
COc1ccc(Nc2oc(COc3cccc(C)c3)nc2C#N)cc1 was read as Cav32 inh -1.58, CYP2C19 inhib 30.4, CYP2C9 act 0.7, CYP2C9 inh 28.7 and CYP2C19 activ 0.7.
COc1ccc(CN2CCN(C(=O)c3cccs3)CC2)c(OC)c1OC was read as Cav32 inh 0.026, CYP2C19 inhib 24.4, CYP2C9 act 1.1, CYP2C9 inh -10.0 and CYP2C19 activ 0.8.
CC(=N\O)/C(CN(C)C)=N/O was read as Cav32 inh 0.705, CYP2C19 inhib 4.2, CYP2C9 act 0.9, CYP2C9 inh 6.4 and CYP2C19 activ 1.
Screening O=S(=O)(Nc1ccc2c3c(cccc13)CC2)c1ccc(F)cc1 returned CYP2C19 inhib 70.5*, CYP2C9 act 1.1, CYP2C9 inh -9.6 and CYP2C19 activ 0.3.
CC(=O)N(CCO)Cc1cc2cc(C)cc(C)c2[nH]c1=O was read as Cav32 inh 0.303, CYP2C19 inhib 1.3, CYP2C9 act 0.9, CYP2C9 inh 7.5 and CYP2C19 activ 1.
Screening Cc1ccc(-n2c(C)cc(C(=O)CSc3n[nH]c(N)n3)c2C)cc1 returned Cav32 inh -2.13, CYP2C19 inhib 39.2, CYP2C9 act 0.7, CYP2C9 inh 27.8 and CYP2C19 activ 0.6.
Cc1cccc(OCc2nc(C#N)c(NCCN(C)C)o2)c1 was read as CYP2C19 inhib 7.8, CYP2C9 act 1, CYP2C9 inh -2.0 and CYP2C19 activ 0.9.
O=C(NCCCn1ccnc1)c1cnn2c1NC(c1ccccc1)CC2C(F)(F)F (configuration not stated) was read as Cav32 inh 0.168, CYP2C19 inhib 84.9*, CYP2C9 act 0, CYP2C9 inh 97.4* and CYP2C19 activ 0.2.
Screening CCOC(=O)C1=C(CNCc2ccc(C)cc2)NC(=O)NC1c1cc(C)ccc1C (configuration not stated) returned Cav32 inh -1.5, CYP2C19 inhib 47.2, CYP2C9 act 0.5, CYP2C9 inh 54.9* and CYP2C19 activ 0.5.
For CCOc1ccc(C(=O)Nc2ccccc2N2CCCC2)cc1 the results were Cav32 inh -1.03, CYP2C19 inhib 10.2, CYP2C9 act 1.1, CYP2C9 inh -9.1 and CYP2C19 activ 0.9.
For CCOc1ccc(Cl)cc1S(=O)(=O)N1CCN(c2ccc(F)cc2)CC1 the results were Cav32 inh -3.67*, CYP2C19 inhib 99.9*, CYP2C9 act 2.4*, CYP2C9 inh -142.9 and CYP2C19 activ 0.
`C[C@@H](C(=O)N1CCN(C(=O)OC(C)(C)C)CC1)n1cc(CCC(=O)O)nn1` gave Cav32 inh 0.456.
For CC(=NCCN1CCN(C(=S)Nc2ccccc2)CC1)C1=C(O)CC(C)(C)CC1=O the results were Cav32 inh 0.706, CYP2C19 inhib 40.1, CYP2C9 act 0.9, CYP2C9 inh 14.1 and CYP2C19 activ 0.6.
`CN(C)CCNC(=O)c1ccc(CS(=O)(=O)c2ccc(Br)cc2)o1` gave Cav32 inh 1.44.
CC(=O)N1CCCc2ccccc21 was read as Cav32 inh 0.779, CYP2C19 inhib 9.6, CYP2C9 act 0.6, CYP2C9 inh 37.3 and CYP2C19 activ 0.9.
`CCC1Oc2ccccc2N(CC(=O)Nc2ccccc2OC)C1=O` (configuration not stated) gave Cav32 inh -1.29, CYP2C19 inhib 77.5*, CYP2C9 act 0.4, CYP2C9 inh 63.0* and CYP2C19 activ 0.2.

Assay outcomes deposited in PubChem by several laboratories.
